According to PubChem BioAssay (NCI):
Compounds without any hit were thinned out: in the full panel of roughly 83,000, 20% have a hit.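 Plates (96-well) were seeded with cells, treated with compound at one concentration, and incubated for 48 hours before percent growth was determined.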 Unmarked numbers belong to inactive results. The source made the active and inactive calls. Rule for the calls: active = growth percent below 10; inactive = the rest.

How the values were obtained:
Assay in all cases: NCI-60 one-dose screen, 48 h (100 = growth as untreated, 0 = no growth, -100 = all killed)
Details in all cases: 10 µM
[1] = tested on: DU-145 prostate
[2] = tested on: K-562 leukemia
[3] = tested on: MALME-3M melanoma
[4] = tested on: MDA-MB-231 breast
[5] = tested on: RXF 393 renal
[6] = tested on: SF-268 CNS
[7] = tested on: SF-295 CNS
[8] = tested on: SF-539 CNS
[9] = tested on: UACC-257 melanoma
[10] = tested on: M14 melanoma
[11] = tested on: HCT-15 colon
[12] = tested on: HT29 colon
[13] = tested on: SNB-19 CNS
[14] = tested on: U251 CNS
[15] = tested on: PC-3 prostate
[16] = tested on: SK-MEL-5 melanoma
[17] = tested on: UACC-62 melanoma
[18] = tested on: LOX IMVI melanoma
[19] = tested on: SK-MEL-28 melanoma
[20] = tested on: SNB-75 CNS

Row | Compound | growth [1] | growth [2] | growth [3] | growth [4] | growth [5] | growth [6] | growth [7] | growth [8] | growth [9] | growth [10] | growth [11] | growth [12] | growth [13] | growth [14] | growth [15] | growth [16] | growth [17] | growth [18] | growth [19] | growth [20] [%]
1 | COc1ccc(NC(=O)c2sc3nc4c(cc3c2N)C(O)CCC4)cc1 (stereo not given) | 93.3% | 80.6% | 122% | 116% | 102% | 99.7% | 82.4% | 111% | 97.4% | 101% | 95.5% | 97.8% | 97.1% | 105% | 95.7% | 99.5% | 98.9% | 102% | 102% | 
2 | Cc1cccc2c(Nc3ccc(NS(C)(=O)=O)cc3)c3ccc([N+](=O)[O-])cc3nc12 | -15.3% (active) | 1.15% (active) | -22% (active) | 61.4% | -31.9% (active) | 12.5% | -15.2% (active) | 16.8% | -16.3% (active) | 16.7% | 6.83% (active) | -10.3% (active) | 25.7% | 3.4% (active) | 18% | -19.4% (active) | 1.92% (active) | -43.5% (active) | -5.65% (active) | 
3 | O=C(O)c1ccc(CNc2ccc(C(=O)CCl)cc2)cc1 | 101% | 92.1% | 111% | 104% | 78.4% | 109% | 86.1% | 102% | 75% | 105% | 94.9% | 96.4% |  |  | 91.9% | 97.9% | 95.3% | 77.9% | 95.2% | 93.1
4 | COc1cccc(C(=O)NNc2nc(N3CCN(C4CCCCC4)CC3)nc(N3CCN(C(c4ccccc4)c4ccccc4)CC3)n2)c1 | 87.5% | 11.5% | 9.41% (active) | 57.2% | 64.7% | 51.1% | 77.3% | 61.7% | 23.1% | 42.5% | 25.4% | 24% |  | 32.6% | 21% |  | 39.6% | 7.83% (active) | 64.3% | 
5 | Cc1ccc([P+](Cc2ccc([N+](=O)[O-])cc2)(c2ccc(C)cc2)c2ccc(C)cc2)cc1 | 78.3% | 11.2% | -15% (active) | 41.6% | 67.2% | 54.2% | 45.2% | 69% | -14.6% (active) | 19% | 96.7% |  | 57.6% | 39.6% | 38.7% | -12.4% (active) | -0.637% (active) | 32.4% | 28.4% | 30.9
6 | Cc1ccc2c(c1)-c1cc(C)nn1-c1ccc(C#N)cc1O2 | 98.7% | 19.7% | 76.1% | 61% | 65% | 74.4% | 67.2% | 69.1% | 78.4% | 40% | 38.7% | 20% | 68.6% | 46.9% | 66.2% | 75.9% | 52.4% | 49.4% | 70.3% | 
7 | Cc1ncc([N+](=O)[O-])n1CCOc1ccc(C(=O)/C=C/c2ccc(C(F)(F)F)cc2)cc1 | 56.4% | 14% | 81.8% | 82.9% | 64.1% | 77.4% | 73.8% | 57.5% | 82.9% | 79.7% | 38.1% | 29.7% |  |  | 50.6% | 78.4% | 67.5% | 57.3% | 88.2% | 
8 | COc1ccc(-c2nnc(N3CCN(C(=O)CN4CCN(c5ccc(Cl)cc5)CC4)CC3)nc2-c2ccc(OC)cc2)cc1 | 80.2% | 32% | 80.8% | 78.7% | 53.6% | 69% | 45.2% | 82.2% | 70.2% | 71.4% | 76.8% | 37.3% | 94.7% | 80.3% | 25.6% | 51% |  | 75.9% | 86.7% | 
9 | O=C1CC[C@@H](C(=O)N[C@H]2CSSC[C@@H](C(=O)N/C=C/c3ccc(O)cc3)NC(=O)[C@H](Cc3ccccc3)NC(=O)[C@@H]3CCCN3C(=O)[C@@H]3CCCN3C2=O)N1 | 106% | 93.9% | 115% | 98.9% | 96.9% | 107% | 99.5% | 96.6% | 95.4% | 94.5% | 97% |  | 94.4% | 96.2% | 87.3% | 97.5% | 99.7% | 94.5% | 101% | 100
10 | FC(F)(F)c1ccc(-c2ncc(-c3ccc(C(F)(F)F)cc3)c(NCc3cc(C(F)(F)F)cc(C(F)(F)F)c3)n2)cc1 | 69.6% | 44.4% | 75.4% | 72.5% | 66.6% | 69.3% | 9.91% (active) | 86.7% | 87.9% | 73.8% | 44.9% | 76.1% | 29.1% | 27.1% | 31.4% | 96.9% | 51.6% | 21.5% | 89.5% | 
11 | NS(=O)(=O)c1ccc(N2N=C(c3ccc(-c4ccccc4)cc3)CC2c2ccc(Cl)cc2)cc1 (stereo not given) | 96.6% | 71.2% | 106% | 86.9% | 73.4% | 83.5% | 88.4% | 93.9% | 92.4% | 98.2% | 60.9% | 64.4% |  | 75.7% | 43.2% | 86.8% | 51.1% | 87.2% | 96.8% | 
12 | Cn1c([N+](=O)[O-])cnc1/C=C1\Oc2ccc(Br)cc2C1=O | -57.9% (active) | -0.493% (active) | -53.4% (active) | -14.8% (active) | -59% (active) | -16.9% (active) | 11.2% | -59.5% (active) | -38.5% (active) | -35% (active) | -40.8% (active) | -31.4% (active) | 1.52% (active) | -29.6% (active) | -24.7% (active) | -89.2% (active) | -73.7% (active) | -52.3% (active) | -13.7% (active) | 
13 | CCN(CC)CCOC(=O)c1ccc(N=Nc2ccc(O)c(OC)c2)cc1 | 108% | 95.3% | 97% | 110% | 89.4% | 94.7% | 101% | 96.4% | 96.5% | 103% | 103% | 90.7% | 104% | 87.1% | 95.4% | 92% | 99.8% | 92.2% | 107% | 
14 | O=C1NN(c2ccccc2)C(c2cccnc2)=N/C1=C\c1cccnc1 | 93.1% | 102% | 105% | 92.6% | 99.5% | 89.4% | 95.1% | 102% | 105% | 91.7% | 93.9% |  | 92.7% | 102% | 92.1% | 91.8% | 86.1% | 82.9% | 116% | 79.6
15 | CCCCC(=O)N(c1ccc(Nc2c3ccccc3nc3cc([N+](=O)[O-])ccc23)cc1)S(C)(=O)=O | 26.3% | 64.3% | 92.7% | 84.6% | 75.8% | 53% | 34.4% | 79.8% | 79.8% | 92.9% | 76.3% | 79% | 69.5% | 64.2% | 52% |  | 75.8% | 52.5% | 105% | 
16 | COc1cc(-c2nc3ccccc3[nH]2)ccc1OCc1nnc(-c2ccc(Br)cc2)o1 | 84.8% | 57.3% | 67.4% | 76.2% | 87% | 96.8% | 102% | 110% | 97% | 91.9% | 45.3% | 70.7% | 104% | 83.9% | 96.2% | 75% | 92.7% | 92.6% | 93.2% | 
17 | COc1cc(-c2nc3cc(Cl)c(Cl)cc3[nH]2)ccc1OCC(=O)NN | 75.5% | 31.9% | 95.3% | 57.8% | 131% | 77.6% | 71.5% | 80.5% | 96.9% | 95.1% | 65.2% | 98% | 93% | 91.2% | 73.8% | 91% | 27.5% | 28.5% | 96.4% | 
